Hit rate of the full screen: of about 2,100 compounds, about 650 (31%) were called active. Not shown: some 16% with an inconclusive outcome. This is one part of the list. Values without a mark were called inactive. Calls come from the whole dose curve; as a rule, active = well fitted inhibition curve with a large enough effect; inconclusive = small, poorly fitted or top-dose-only effect; inactive = flat fitted curve, though single readings scatter.
Experiment: qHTS for inhibitors of Vif-A3G interactions: Cherry picks; note: nearly all actives have a fitted effect of over 80% in size; for activity, negative = fluorescence increase: % of control where 0% means no effect
Conditions: HeLa A3G-eYFP + Vif (tagged APOBEC3G with the HIV-1 protein that degrades it), 24 h; Potency: eYFP fluorescence increase; series mostly up to 36.9 µM; activity, negative = fluorescence increase: at the top concentration
In short: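 HeLa cells stably expressing A3G-eYFP and Vif, cultured overnight then exposed to compounds at several concentrations for 24 hours at 37 C, 5% CO2; cellular yellow fluorescence (488 nm ex, 500-530 nm em) imaged on Acumen, MG132 positive control.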
In the case of `C/C(CCC(C)C)=N\NC(=S)NCc1ccccc1`, the “activity, negative = fluorescence increase” value is reported as 4.1% [at 46.1 µM].
With `Cc1ccc(C2NC(=O)c3ccccc3N2)s1` (stereo not drawn) the “activity, negative = fluorescence increase” value was -2.05%.
In the case of `COc1ccc(C2C(C#N)=C(N)Oc3cc(N)ccc32)cc1OC` (stereo not drawn), the “activity, negative = fluorescence increase” value is reported as -7.81%.
For `CCCN1C(=O)/C(=C/C=C2\N(CC)c3ccccc3C2(C)C)SC1=S`, the Potency was 3.96 µM (active).
With `CN(C)c1ccc(/C=C/c2nc3ccccc3c(=O)n2CCO)cc1` the Potency was 18.4 µM (active).
For `O=Cc1sc(Nc2ccccc2)nc1Cl`, the Potency was 23.1 µM (active).
For `O=c1[nH]c2ccccc2n2c(=S)[nH]nc12`, the “activity, negative = fluorescence increase” value was -16.4% [at 46.1 µM].
With `O=C(Nc1ccccc1OC(=O)c1ccccc1)c1ccccc1` the “activity, negative = fluorescence increase” value was -13.5%.
With `Cc1cc(OCC(=O)Nc2nnc(C3CC3)s2)ccc1Cl` the “activity, negative = fluorescence increase” value was 1.84%.
In the case of `CCCCOc1ccc(-c2cc(C(F)(F)F)c(C#N)c(SCC(=O)O)n2)cc1`, the Potency is reported as 18.4 µM (active).
With `CCOc1cc(C(=O)NN=C2CCCC2)cc(OCC)c1OCC` the “activity, negative = fluorescence increase” value was -3.08%.
For `Cc1ccc(/C(C#N)=C\c2ccc(N3CCOCC3)o2)cc1`, the Potency was 19.8 µM (active).
In the case of `CCOc1ncccc1C(=O)NCc1ccc(OC)cc1`, the “activity, negative = fluorescence increase” value is reported as -0.568%.
With `COc1ccc(-c2ccc3c(c2)S(=O)(=O)c2cccc(C(=O)NCCOc4ccccc4)c2C3=O)cc1OC` the Potency was 12.5 µM (active).
For `Cc1ccc(-c2nc3ccccc3o2)cc1NC(=S)NC(=O)/C=C/c1ccco1`, the “activity, negative = fluorescence increase” value was -14.8%.
In the case of `CC1(C)COC(Cn2c3ccccc3c3ccccc32)O1` (stereo not drawn), the “activity, negative = fluorescence increase” value is reported as -5.66%.
For `Cc1ccc(/C=C2/NC(=O)N(Cc3ccccc3)C2=O)s1`, the Potency was 23.1 µM (active).
For `CCOc1ccc(C(=O)C(CCC(CN(C)C)C(=O)c2ccc(OCC)cc2)CN(C)C)cc1` (stereo not drawn), the “activity, negative = fluorescence increase” value was -0.142%.
In the case of `COc1ccccc1N1C(=O)c2cccc3c(C(=O)O)ccc(c23)C1=O`, the “activity, negative = fluorescence increase” value is reported as -8.99%.
With `O=C1c2ccccc2-c2onc3c(N4CCN(C5CCCCC5)CC4)cc(NCCO)c1c23` the Potency was 4.61 µM (active).
In the case of `Clc1ccsc1-c1csc(-c2cccnc2)n1`, the “activity, negative = fluorescence increase” value is reported as -3.28%.
With `N#C/C(N=Nc1ccccc1O)=N\Nc1ccccc1O` the Potency was 14.6 µM (active).
For `CCOc1ccccc1C1CC(c2cccs2)=NN1S(C)(=O)=O` (stereo not drawn), the Potency was 13 µM (active).
With `O=C(NCCN1C(=O)S/C(=C\c2ccc(OC(F)F)cc2)C1=O)c1cnccn1` the “activity, negative = fluorescence increase” value was -7.81%.
For `CC(=O)Nc1cccc(-c2ccnc3c2CC(C)(C(=O)Nc2cccc(C(C)=O)c2)O3)c1` (stereo not drawn), the “activity, negative = fluorescence increase” value was -3.63%.
With `Cc1ccc(/C=N/NC(=O)CCCOc2ccc(Cl)cc2Cl)cc1` the “activity, negative = fluorescence increase” value was 5.73%.
For `Cc1cc(C)cc(NC2=NC3(CCCCC3)N=C(N)N2)c1`, the “activity, negative = fluorescence increase” value was -11.4%.
For `Cc1ccc(S(=O)(=O)Nc2cc(Cl)c(O)c3ncccc23)cc1`, the “activity, negative = fluorescence increase” value was -0.848%.
With `CC(=O)n1c2ccccc2c2nc3ccccc3nc21` the Potency was 9.2 µM (active).
For `O=C1c2ccccc2C(=O)c2c(/C=C/N3CCCCC3)ccnc21`, the Potency was 18.4 µM (active).
For `CC(C)(C)c1ccc(Oc2ccc(NC(=O)c3ccccc3C(=O)O)cn2)cc1`, the “activity, negative = fluorescence increase” value was -6.2%.
For `CCc1ccc2nc(N(CCCN(C)C)C(=O)c3ccc(S(=O)(=O)N(C)C4CCCCC4)cc3)sc2c1`, the “activity, negative = fluorescence increase” value was 0.585%.
With `CC(NC1=CC(=O)c2cccnc2C1=O)C(O)c1ccccc1` (stereo not drawn) the “activity, negative = fluorescence increase” value was -0.502%.
With `O=C(CN1C(=O)S/C(=C\c2cc(Cl)c(O)c(Cl)c2)C1=O)Nc1ccccc1` the Potency was 20.6 µM (active).
In the case of `COc1ccc(-c2cc(C(=O)N/N=C/c3sccc3C)c3ccccc3n2)c(OC)c1`, the “activity, negative = fluorescence increase” value is reported as -10.7%.
With `Cc1ccc2[nH]c(C)c(/C=C/c3cc[n+](C)cc3)c2c1` the Potency was 1.77 µM (active).
With `CCN1/C(=C/C=C2/SC(=Nc3cccc4ncccc34)N(C)C2=O)Sc2ccccc21` the Potency was 16.4 µM (active).
With `Clc1ccccc1C1CC(c2ccccc2)=Nc2ccccc2N1` (stereo not drawn) the “activity, negative = fluorescence increase” value was -8.72% [at 46.1 µM].
In the case of `COc1cc(C(=O)NCC(=O)N2CCN(S(=O)(=O)c3cc(C)ccc3C)CC2)cc(OC)c1OC`, the “activity, negative = fluorescence increase” value is reported as -8.03%.
For `O=[N+]([O-])c1ccc(N/N=C/c2c[nH]c3ccccc23)cc1`, the Potency was 11.6 µM (active).
In the case of `COc1ccc(NC(=O)/C(C#N)=C/C=C/c2ccco2)cc1`, the “activity, negative = fluorescence increase” value is reported as -1.01%.
For `N#Cc1c(C(F)(F)F)cc(-c2cccs2)nc1SCC(=O)Nc1cccc(C(F)(F)F)c1`, the Potency was 18.4 µM (active).
With `COc1ccccc1N1CCN(C(=O)c2ccc3ncsc3c2)CC1` the “activity, negative = fluorescence increase” value was -5.63%.
For `CC1(C(=O)NCc2ccco2)Cc2c(-c3ccc(C(N)=O)cc3)ccnc2O1` (stereo not drawn), the “activity, negative = fluorescence increase” value was -4.41%.
For `O=C(O)CSc1cc(NS(=O)(=O)c2cccc([N+](=O)[O-])c2)c2ccccc2c1O`, the “activity, negative = fluorescence increase” value was 1.69%.
In the case of `COc1ccccc1-c1cc(NC=O)c2ncc(-c3ccc(S(C)(=O)=O)cc3)n2c1`, the “activity, negative = fluorescence increase” value is reported as -10%.
With `O=C(Cc1ccccc1)NCc1ccc(-n2cccc2)cc1` the “activity, negative = fluorescence increase” value was -1.88%.
In the case of `CCOc1ccccc1C(=O)Nc1ccsc1C(=O)OC`, the “activity, negative = fluorescence increase” value is reported as 1.29%.

From PubChem BioAssay AID651812 (National Center for Advancing Translational Sciences (NCATS), 2012)
Potency is the fitted concentration of half-maximal effect.
